# Measurements taken from PubChem BioAssay (EPA / NIEHS).
# Inconclusive results are not listed. The source made the active and inactive calls. How the source made its calls, unless noted: active means hit-call score of the fitted dose curve at least 0.9, where 1 is the maximum; inactive means score below 0.9.
# Legend:
# [1] = biological target: Thyroid hormone receptor alpha (Rattus norvegicus) + Thyroid hormone receptor beta (Rattus norvegicus) (UniProt P18113+P63059); test: TOX21_TR_LUC_GH3_Antagonist_Followup: Tox21 GH3 Thyroid Hormone Receptor Antagonism Luciferase Follow-Up Assay (AID 2283942; active means hit-call score of the fitted dose curve at least 0.9, where 1 is the maximum)
# Outline: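 Antagonist mode: GH3 cells seeded 1,500/well, compounds at 15 concentrations (92 uM to 5nM final) plus T3 at 1.0 nM final, 24 h at 37C. Luciferase read with ONE-Glo after 30 min at room temperature.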
# THRA (gene 7067) = THRA (gene 7067) (UniProt P10827); test: TOX21_TRA_COA_Antagonist_Followup_ratio: Tox21 Thyroid Hormone Receptor alpha Antagonism through Coactivator Recruitment Follow-Up Assay, Ratio (AID 2283953; active means hit-call score of the fitted dose curve at least 0.9, where 1 is the maximum)
# THRA (gene 7067), sequence (P10827 whole entry, looked up, the tested form may be a part): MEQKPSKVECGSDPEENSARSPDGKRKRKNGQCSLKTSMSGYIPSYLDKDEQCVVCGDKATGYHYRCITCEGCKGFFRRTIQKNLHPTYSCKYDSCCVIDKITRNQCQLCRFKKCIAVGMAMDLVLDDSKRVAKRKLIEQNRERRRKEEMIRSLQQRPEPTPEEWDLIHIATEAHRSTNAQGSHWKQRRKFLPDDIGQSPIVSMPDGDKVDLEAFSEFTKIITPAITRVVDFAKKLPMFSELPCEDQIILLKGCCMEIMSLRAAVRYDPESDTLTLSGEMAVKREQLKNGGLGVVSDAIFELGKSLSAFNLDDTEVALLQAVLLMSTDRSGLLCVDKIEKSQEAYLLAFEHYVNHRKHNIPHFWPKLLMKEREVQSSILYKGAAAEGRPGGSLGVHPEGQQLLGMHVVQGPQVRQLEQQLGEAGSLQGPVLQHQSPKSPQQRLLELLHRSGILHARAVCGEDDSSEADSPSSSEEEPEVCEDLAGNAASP
# Outline: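 520:495 nm emission ratio (excitation 340 nm) reports fluorescein-SRC-2 peptide recruitment to GST-TRα LBD by TR-FRET with Tb anti-GST antibody. Values were normalized to DMSO (0%) and T3 control wells (100%); loss of signal indicated antagonism.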
# THRB (gene 7068) [2] = biological target: THRB (gene 7068) (UniProt P10828); test: TOX21_TRB_BLA_Antagonist_Followup_ratio: Tox21 Thyroid Hormone Receptor beta Antagonism Beta-lactamase (BLA) Follow-Up Assay, Ratio (AID 2283958; active means hit-call score of the fitted dose curve at least 0.9, where 1 is the maximum)
# THRB (gene 7068), sequence (P10828 whole entry, looked up, the tested form may be a part): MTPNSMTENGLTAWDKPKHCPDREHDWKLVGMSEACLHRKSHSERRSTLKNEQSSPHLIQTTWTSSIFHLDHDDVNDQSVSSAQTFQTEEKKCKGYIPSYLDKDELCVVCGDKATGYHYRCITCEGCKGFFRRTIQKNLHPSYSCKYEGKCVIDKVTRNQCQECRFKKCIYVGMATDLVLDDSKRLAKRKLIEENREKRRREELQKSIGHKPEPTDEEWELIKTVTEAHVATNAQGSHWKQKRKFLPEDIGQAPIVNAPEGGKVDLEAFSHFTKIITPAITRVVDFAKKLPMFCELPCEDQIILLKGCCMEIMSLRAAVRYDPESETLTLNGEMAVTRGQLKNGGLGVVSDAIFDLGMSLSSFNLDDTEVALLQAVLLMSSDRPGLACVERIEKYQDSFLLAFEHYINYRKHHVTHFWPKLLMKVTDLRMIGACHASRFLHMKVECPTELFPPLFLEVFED
# Outline: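 HEK293T cells with a GAL4-TRb LBD fusion and UAS-bla reporter, 3,000 cells/well in phenol red-free DMEM with 2% charcoal-stripped FBS. Exposed 18 h at 37C to 11 concentrations in triplicate; CCF4 460:530 nm ratio after 2 h, DMSO-referenced.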
# [3] = TOX21_TRB_BLA_Antagonist_Followup_viability: Viability Assessment in the Tox21 Thyroid Hormone Receptor beta Antagonism Beta-lactamase (BLA) Follow-Up Assay (AID 2283961; active means hit-call score of the fitted dose curve at least 0.9, where 1 is the maximum)
# Outline: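 In the same wells as the reporter read, cell health was gauged by CellTiter-Glo ATP luminescence, with signal loss indicating reduced viability. Cells had been exposed to test compounds for 18 h.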
# THRB (gene 7068) [4] = biological target: THRB (gene 7068) (UniProt P10828); test: TOX21_TRB_COA_Antagonist_Followup_ratio: Tox21 Thyroid Hormone Receptor beta Antagonism through Coactivator Recruitment Follow-Up Assay, Ratio (AID 2283967; active means hit-call score of the fitted dose curve at least 0.9, where 1 is the maximum)
# Outline: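 Cell-free TR-FRET: GST-TRb LBD (5.0 nM) with fluorescein-SRC-2 peptide (200 nM) and Tb anti-GST antibody (2 nM), 0.10% BSA. 520:495 nm emission ratio normalized to DMSO (0%) and T3 (100%).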
# [5] = CCTE_Harrill_HTTr_Viability_DMEM_6hr: (Pilot) CCTE's 6-hour Cell Viability Assessment for the High-Throughput Transcriptomics (HTTr) Platform, in MCF-7 cells cultured in DMEM + 10% fetal bovine serum, Harrill Lab (AID 2283973)
# Outline: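 MCF-7 cells in DMEM + 10% FBS, eight-point dilution series, 6 h exposure. Membrane integrity by propidium iodide exclusion with high-content imaging; bidirectional fit versus DMSO.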
# [6] = CCTE_Harrill_HTTr_Viability_DMEM_12hr: (Pilot) CCTE's 12-hour Cell Viability Assessment for the High-Throughput Transcriptomics (HTTr) Platform, in MCF-7 cells cultured in DMEM + 10% fetal bovine serum, Harrill Lab (AID 2283974)
# Outline: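 MCF-7 cells in DMEM + 10% FBS exposed 12 h to an eight-point dilution series; membrane integrity scored by propidium iodide exclusion with high-content imaging, bidirectional fitting versus DMSO.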
# [7] = CCTE_Harrill_HTTr_Viability_DMEM_24hr: (Pilot) CCTE's 24-hour Cell Viability Assessment for the High-Throughput Transcriptomics (HTTr) Platform, in MCF-7 cells cultured in DMEM + 10% fetal bovine serum, Harrill Lab (AID 2283975)
# Outline: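 MCF-7 cells in DMEM with 10% FBS exposed for 24 hours to an eight-point dilution series. Membrane integrity by propidium iodide exclusion with high content imaging; bidirectional fit against DMSO.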
# [8] = CCTE_Harrill_HTTr_Viability_PRF_DMEM_6hr: (Pilot) CCTE's 6-hour Cell Viability Assessment for the High-Throughput Transcriptomics (HTTr) Platform, in MCF-7 cells cultured phenol red-free DMEM + 10% charcoal-stripped fetal bovine serum, Harrill Lab (AID 2283976)
# Outline: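 MCF-7 cells in phenol red-free DMEM with 10% charcoal-stripped FBS exposed 6 hours to an eight-point dilution series. Propidium iodide exclusion imaged; curves fitted bidirectionally against DMSO.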
# [9] = CCTE_Harrill_HTTr_Viability_PRF_DMEM_12hr: (Pilot) CCTE's 12-hour Cell Viability Assessment for the High-Throughput Transcriptomics (HTTr) Platform, in MCF-7 cells cultured in phenol red-free DMEM + 10% charcoal-stripped fetal bovine serum, Harrill Lab (AID 2283977)
# Outline: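 MCF-7 cells in phenol red-free DMEM with 10% charcoal-stripped FBS exposed 12 hours to an eight-point dilution series. Viability assessed by high-content imaging of propidium iodide exclusion; bidirectional fit versus DMSO.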
# [10] = TOX21_TR_RXR_BLA_Antagonist_Followup_viability: Viability Assessment in the Tox21 Thyroid Hormone Receptor beta Retinoid X Receptor alpha (RXRa) Antagonism Beta-lactamase (BLA) Follow-Up Assay (AID 2283979; active means hit-call score of the fitted dose curve at least 0.9, where 1 is the maximum)
# Outline: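 RXRa-bla HEK293T cells (2,500/well, phenol red-free DMEM, 2% charcoal-stripped FBS) were attached 5 h, then exposed to compounds at 11 concentrations in triplicate for 16 h at 37C. Viability measured by CellTiter-Glo ATP luminescence, bidirectional fitting versus DMSO.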
# [11] = CCTE_Harrill_HTTr_Viability_PRF_DMEM_24hr: (Pilot) CCTE's 24-hour Cell Viability Assessment for the High-Throughput Transcriptomics (HTTr) Platform, in MCF-7 cells cultured in phenol red-free DMEM + 10% charcoal-stripped fetal bovine serum, Harrill Lab (AID 2283980)
# Outline: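 MCF-7 cells in phenol red-free DMEM with 10% charcoal-stripped FBS, eight-point dilution series, 24 h exposure. Membrane integrity by propidium iodide exclusion with high content imaging; bidirectional fit vs DMSO.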
# [12] = CCTE_Harrill_HTTr_Apoptosis_DMEM_6hr: (Pilot) CCTE's 6-hour Apoptosis Assessment for the High-Throughput Transcriptomics (HTTr) Platform, in MCF-7 cells cultured in DMEM + 10% fetal bovine serum, Harrill Lab (AID 2283981)
# Outline: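 Caspase-3/7 activation read by high content imaging with CellEvent Caspase 3/7 Green in MCF-7 cells (DMEM + 10% FBS), 6 h after dosing; eight-point dilution series. Bidirectional fitting relative to DMSO baseline.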
# [13] = CCTE_Harrill_HTTr_Apoptosis_DMEM_12hr: (Pilot) CCTE's 12-hour Apoptosis Assessment for the High-Throughput Transcriptomics (HTTr) Platform, in MCF-7 cells cultured in DMEM + 10% fetal bovine serum, Harrill Lab (AID 2283982)
# Outline: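 MCF-7 cells in DMEM + 10% FBS, exposed 12 h to an eight-point dilution series; caspase-3/7 activation imaged with CellEvent Green. Bidirectional fit versus DMSO.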
# [14] = CCTE_Harrill_HTTr_Apoptosis_DMEM_24hr: (Pilot) CCTE's 24-hour Apoptosis Assessment for the High-Throughput Transcriptomics (HTTr) Platform, in MCF-7 cells cultured in DMEM + 10% fetal bovine serum, Harrill Lab (AID 2283983)
# Outline: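 MCF-7 cells in DMEM + 10% FBS, eight-point dilution series, 24 h exposure. Caspase-3/7 activation imaged by high-content imaging with CellEvent Caspase 3/7 Green. Bidirectional curve fitting against DMSO baseline.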
# [15] = CCTE_Harrill_HTTr_Apoptosis_PRF_DMEM_6hr: (Pilot) CCTE's 6-hour Apoptosis Assessment for the High-Throughput Transcriptomics (HTTr) Platform, in MCF-7 cells cultured phenol red-free DMEM + 10% charcoal-stripped fetal bovine serum, Harrill Lab (AID 2283984)
# Outline: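 MCF-7 cells in phenol red-free DMEM + 10% charcoal-stripped FBS, eight-point dilution series, 6 h exposure. Caspase-3/7 activation imaged by high-content imaging with CellEvent Caspase 3/7 Green; bidirectional fit versus DMSO baseline.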
# [16] = CCTE_Harrill_HTTr_Apoptosis_PRF_DMEM_12hr: (Pilot) CCTE's 12-hour Apoptosis Assessment for the High-Throughput Transcriptomics (HTTr) Platform, in MCF-7 cells cultured in phenol red-free DMEM + 10% charcoal-stripped fetal bovine serum, Harrill Lab (AID 2283985)
# Outline: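 MCF-7 cells in phenol red-free DMEM with 10% charcoal-stripped FBS, eight-point dilution series, 12 h exposure. Caspase-3/7 activation imaged by high content imaging with CellEvent Green reagent; bidirectional fit vs DMSO.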
# [17] = CCTE_Harrill_HTTr_Apoptosis_PRF_DMEM_24hr: (Pilot) CCTE's 24-hour Apoptosis Assessment for the High-Throughput Transcriptomics (HTTr) Platform, in MCF-7 cells cultured in phenol red-free DMEM + 10% charcoal-stripped fetal bovine serum, Harrill Lab (AID 2283986)
# Outline: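 MCF-7 cells in phenol red-free DMEM with 10% charcoal-stripped FBS, exposed 24 h across an eight-point dilution series. Caspase-3/7 activation imaged with CellEvent Green by high content imaging; bidirectional fitting against DMSO.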
# [18] = TOX21_PR_LUC_Followup_Agonist_viability: Viability Assessment in the Tox21 HEK293 Progesterone Receptor (PR) Agonism Luciferase Follow-Up Assay (AID 2283941; active means hit-call score of the fitted dose curve at least 0.9, where 1 is the maximum;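 further: loss of signal means cytotoxicity so actives lower viability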)
# Outline: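 HEK293-PR-A-luc cells, kept in 10% charcoal-stripped FBS medium, were treated with compounds for 16 h at 37C. Viability read as cellular ATP by luciferase-coupled luminescence; loss of signal indicates cytotoxicity.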
# [19] = biological target: Retinoic acid receptor RXR-alpha (Homo sapiens) (UniProt P19793); test: TOX21_TR_RXR_BLA_Antagonist_Followup_ratio: Tox21 Thyroid Hormone Receptor beta Retinoid X Receptor alpha (RXRa) Antagonism Beta-lactamase (BLA) Follow-Up Assay, Ratio (AID 2283972; active means hit-call score of the fitted dose curve at least 0.9, where 1 is the maximum)
# Retinoic acid receptor RXR-alpha (Homo sapiens), sequence (P19793 whole entry, looked up): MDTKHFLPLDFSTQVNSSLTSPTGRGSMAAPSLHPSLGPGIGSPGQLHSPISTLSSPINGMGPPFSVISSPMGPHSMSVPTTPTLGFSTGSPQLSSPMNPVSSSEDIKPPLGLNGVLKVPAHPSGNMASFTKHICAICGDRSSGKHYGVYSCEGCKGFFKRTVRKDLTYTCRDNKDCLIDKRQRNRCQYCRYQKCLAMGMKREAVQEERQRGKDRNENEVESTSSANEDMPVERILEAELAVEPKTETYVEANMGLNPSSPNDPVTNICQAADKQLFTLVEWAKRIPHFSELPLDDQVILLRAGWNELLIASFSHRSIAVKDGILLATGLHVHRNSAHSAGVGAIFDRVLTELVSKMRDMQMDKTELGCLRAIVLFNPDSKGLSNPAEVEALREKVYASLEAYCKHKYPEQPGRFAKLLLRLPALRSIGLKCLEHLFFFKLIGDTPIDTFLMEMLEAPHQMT
# Outline: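 Compounds were tested in triplicate at 11 concentrations on RXRa-bla HEK293T cells for 16 h. Substrate cleavage ratio, normalized to DMSO, gave the endpoint.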
smiles,measurement,setting,value
CN(C)C(=S)SSC(=S)N(C)C,AC50,[1],24.3 µM (active)
same,outcome,THRA (gene 7067),inactive
same,outcome,THRB (gene 7068) [2],inactive
same,outcome,[3],inactive
same,outcome,THRB (gene 7068) [4],inactive
same,outcome,[5],inactive
same,outcome,[6],inactive
same,AC50,[7],54.6 µM (active)
same,outcome,[8],inactive
same,outcome,[9],inactive
same,outcome,[10],inactive
same,AC50,[11],46.7 µM (active)
same,outcome,[12],inactive
same,outcome,[13],inactive
same,AC50,[14],80.6 µM (active)
same,outcome,[15],inactive
same,outcome,[16],inactive
same,outcome,[17],inactive
CCCC1COC(Cn2cncn2)(c2ccc(Cl)cc2Cl)O1 (stereo not given),outcome,[5],inactive
same,outcome,[6],inactive
same,outcome,[7],inactive
same,outcome,[8],inactive
same,outcome,[9],inactive
same,outcome,[11],inactive
same,outcome,[12],inactive
same,outcome,[13],inactive
same,outcome,[14],inactive
same,outcome,[15],inactive
same,outcome,[16],inactive
same,outcome,[17],inactive
COC(=O)N(OC)c1ccccc1COc1ccn(-c2ccc(Cl)cc2)n1,outcome,[18],inactive
same,AC50,[1],1.09 µM (active)
same,outcome,THRA (gene 7067),inactive
same,AC50,THRB (gene 7068) [2],4.01 µM (active)
same,AC50,[3],14.9 µM (active)
same,outcome,THRB (gene 7068) [4],inactive
same,AC50,[19],38.3 µM (active)
same,outcome,[5],inactive
same,outcome,[6],inactive
same,outcome,[7],inactive
same,outcome,[8],inactive
same,outcome,[9],inactive
same,AC50,[10],7.9 µM (active)
same,outcome,[11],inactive
same,outcome,[12],inactive
same,outcome,[13],inactive
same,outcome,[14],inactive
same,outcome,[15],inactive
same,outcome,[16],inactive
same,outcome,[17],inactive
CCc1nn(C)c(C(=O)NCc2ccc(C(C)(C)C)cc2)c1Cl,outcome,[1],inactive
same,outcome,THRB (gene 7068) [2],inactive
same,AC50,[3],4.69 µM (active)
same,outcome,THRB (gene 7068) [4],inactive
same,outcome,[19],inactive
same,AC50,[10],7.74 µM (active)
N#CC(CCc1ccc(Cl)cc1)(Cn1cncn1)c1ccccc1 (stereo not given),outcome,[18],inactive
CON(C)C(=O)Nc1ccc(Cl)c(Cl)c1,outcome,[18],inactive
CC(C)(C)c1ccc(CSc2cnn(C(C)(C)C)c(=O)c2Cl)cc1,outcome,[3],inactive
same,outcome,[10],inactive
